Screens: PubChem BioAssay, several laboratories
WT yeast gro inh: growth inhibition of WT strain, primary screen, mitochondrial fusion inhibitor project, WT and mutant strains, chemical genetic; 2.1% of 190,000 active; mitochondrial fusion phenotypic screen; inhibition, % at 10 µM; in the data active = inhibition above about 58%; tested in S. cerevisiae
PHOSPHO1 inh: PubChem AID 1565. recombinant PHOSPHO1, absorbance phosphatase assay. 1.1% of 290,000 active. inhibition, % at 13.3 µM. Phosphoethanolamine/phosphocholine phosphatase (Homo sapiens), Q8TCT1; in the data active = inhibition above about 60%
Target sequence (Q8TCT1 whole entry, looked up): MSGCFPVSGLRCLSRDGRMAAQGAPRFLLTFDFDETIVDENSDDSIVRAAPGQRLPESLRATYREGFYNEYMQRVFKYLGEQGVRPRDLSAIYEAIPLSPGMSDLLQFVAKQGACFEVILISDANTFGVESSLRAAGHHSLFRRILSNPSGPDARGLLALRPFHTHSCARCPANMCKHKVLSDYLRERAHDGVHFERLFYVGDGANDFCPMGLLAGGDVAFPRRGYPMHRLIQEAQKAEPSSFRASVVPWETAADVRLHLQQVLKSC
TPT1 inh: Candida albicans TPT1 enzyme inhibitors, primary screen, biochemical, fluorescence polarization; recombinant caTPT1, FP RNA substrate dephosphorylation; tRNA 2'-phosphotransferase TPT1 (Candida albicans SC5314); 0.81% of 300,000 active; inhibition, % at 5 µM;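 active = inhibition above the mean of all tested compounds plus 3 SD, set per screening campaign, cut at about 24% in these data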;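 also: plate controls were DMSO alone for no effect and ferristatin control at 100 nM for full effect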
Rtt109 Vps75: inhibitors of C. albicans Rtt109/Vps75 HAT, primary screen, biochemical, ThioGlo CoA-SH fluorescence, plate reader; Histone acetyltransferase RTT109 (Candida albicans (strain SC5314 / ATCC MYA-2876)), …; purified Rtt109/Vps75, 4 h; inhibition, % at 34.9 µM; 0.16% of 330,000 active;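 active = inhibition of at least 50% in every replicate; inconclusive = best replicate reaches 50% inhibition but some replicates fall short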
SKKanGAS inh: S. pyogenes SKKanGAS growth inhibitors in kanamycin, primary screen, streptokinase expression inhibitor project, SKKanGAS strain, BacTiter-Glo luminescence; 6 h; inhibition, % at 7.5 µM; 1.3% of 300,000 active;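 active = mean replicate score, as percent of positive control median, at least 50; inconclusive = mean below 50 but one replicate at or above 50; inactive = mean and every replicate below 50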;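 also: strain carries kanamycin resistance gene driven by streptokinase promoter and grows in 40 µg/ml kanamycin; loss of luminescence reflects streptokinase promoter inhibition or plain growth inhibition; 0% = median of DMSO wells and 100% = positive control at its reference dose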
Platelet DG rel: inhibitors of platelet dense granule secretion, primary screen, cell-based, MLPCN, human platelets. AID 1663, 2009. human platelet-rich plasma, SFLLRN dense granule ATP release, luminescence. 0.22% of 300,000 active. inhibition, %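 (compounds screened at 7.5 µM in platelet-rich plasma)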;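 active = mean replicate score, as percent of positive control, at or above 50; inconclusive = mean below 50 but at least one replicate at or above 50; inactive = mean and every replicate below 50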
* = called active by the depositor; ? = inconclusive; nt = not tested or not shown. Only some compounds are listed: those with a hit (about 3.9% of all), similar ones and a draw of the others.

SMILES	WT yeast gro inh	PHOSPHO1 inh	TPT1 inh	Rtt109 Vps75	SKKanGAS inh	Platelet DG rel
CCCc1ccc(-c2cc(C(=O)NC3=NCCS3)c3ccccc3n2)cc1	80*	-4	-3	-3	9	12
CC(=O)Nc1ccc(OCCC[n+]2ccccc2)cc1	-2	60*	-1	0	4	2
CC(=O)NC(c1ccc(Cl)cc1)c1ccc2cccnc2c1O (centres undefined)	nt	nt	nt	5	nt	nt
CN(C)CCCN(C(=O)CCc1ccccc1)c1nc2ccc(Cl)cc2s1	91	-9	2	6	1	-3
c1ccc(N2CCN(c3nc(-c4ccccn4)nc4ccccc34)CC2)cc1	75	4	-4	12	100*	-1
COc1ccc(CCn2c(C3CCCCC3)nc3c(c(=O)c4ccccc4n3C)c2=O)cc1OC	nt	16	5	3	16	nt
O=C1CC(Sc2cccs2)C(=O)N1c1ccccc1 (centres undefined)	nt	51	2	2	-4	0
Cc1ccc(C)c(S(=O)(=O)C(C#N)c2nc3ccccc3nc2N2CCCC2)c1 (centres undefined)	13	72*	8	1	2	10
Cc1cc(=O)[nH]c2ccc(S(=O)(=O)NC3CCCCC3)cc12	nt	22	0	-1	0	63*
CN(C)S(=O)(=O)n1cc(/C=C(\NC(=O)c2ccccc2F)C(=O)NCCCn2ccnc2)c2ccccc21	nt	26	nt	11	3	-27
Cc1onc(-c2ccccc2)c1C(=O)NC(=S)NNC(=O)c1cccnc1	-4	-7	3	-4	23	-16
COc1ccc(/C=N/N2C(C)CCCC2C)cc1OC (centres undefined)	nt	42	-4	-13	-1	-4
COc1ccc(N=Nc2ccc(O)c3ncccc23)cc1	nt	25	-1	4	70*	1
Cc1cccc(N2CCN(C(=O)c3ccc(Cl)c(S(=O)(=O)NCc4ccco4)c3)CC2)c1C	74*	-1	1	4	14	2
Cc1ccc(C)c(S(=O)(=O)N2CCN(c3nc(-c4cccnc4)nc4ccccc34)CC2)c1	nt	nt	nt	-9	nt	nt
CC(=O)Nc1sc2c(c1C(c1ccc(F)cc1)N1CCOCC1)CCCC2 (centres undefined)	0	5	-3	10	2	-7
Cc1ccc(NC(=O)c2sc3ncn(CC(=O)N4CCN(c5ccccn5)CC4)c(=O)c3c2C)cc1F	nt	38	-3	-19	2	23
CCOC(=O)c1c(-c2ccc(C)o2)csc1NC(=O)CN1CCN(CC)CC1	0	0	1	26	-17	-8
CCOc1cccc(CNCc2ccncc2)c1	nt	62*	nt	6	-3	8
COc1ccc(/C=C/C(=O)NNC(=O)c2ccncc2)c(OC)c1	nt	nt	nt	8	nt	nt
Cc1ccc(-c2nc(N)sc2-c2ccccc2)cc1C	73*	-12	-1	16	8	-3
CCOc1ccc(/C(O)=C2/C(=O)C(=O)N(c3ccccn3)C2c2ccc(C)cc2)c(C)c1 (centres undefined)	nt	nt	-2	-1	40	3
COc1ccc(-c2nnc(NC(=O)c3cc(Cl)ccc3Cl)o2)cc1	72	4	-2	-4	86*	-3
O=C(NC1CCCN(Cc2ccc(Cl)cc2)C1)c1c(F)ccc(F)c1F (centres undefined)	nt	36	-2	0	0	7
O=C(CSc1nc2nc(-c3cccs3)cc(C(F)(F)F)c2c(=O)[nH]1)Nc1ccc(F)c(F)c1	-17	35	9	0	88*	-2
C[C@@H]1CN(c2c(F)c(F)c3c(=O)c(C(=O)O)cn(C4CC4)c3c2F)C[C@H](C)N1	nt	32	nt	-4	65*	-2
COCCNC(=O)Cn1ccc2cc(S(=O)(=O)N3CCCCCC3)ccc21	nt	33	0	14	1	1
N#Cc1cccc(C(c2nnnn2C2CCCC2)N2CCCCCC2)c1 (centres undefined)	-7	62*	-5	8	9	-2
COc1cc(C(=O)Oc2cccc(C)c2)cc(OC)c1OC	6	13	-3	-4	15	-2
